Source: PubChem BioAssay (NCI)
Compounds without any hit were thinned out: in the full panel of roughly 83,000, 20% have a hit.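 48-hour exposure, single concentration, 96-well plates; percent growth endpoint where 0 means no net growth. Active: below 10.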 Unmarked numbers belong to inactive results. Calls of active or inactive are those of the source.

These molecules were tested on HCT-116 colon (assay: NCI-60 one-dose screen, 48 h (100 = growth as untreated, 0 = no growth, -100 = all killed)). Details: 10 µM unless noted.

| Compound | growth |
| --- | --- |
| C=C1C(=O)O[C@H]2[C@H]1CC/C(COC(=O)/C=C\C(=O)O)=C\CC[C@@]1(C)O[C@@H]21 | 109% |
| CCCCC1CCc2cccc3c(SCC(=O)N(C)c4ccc(Cl)cc4)cc[n+]1c23 (centres undefined) | 102% |
| O=C(c1nc2ccccc2[nH]1)C1C(c2cccc([N+](=O)[O-])c2)C2CC3CCCCC3N2[C@@]12C(=O)Nc1cc(Cl)ccc12 (some centres undefined) | 13% |
| O=C1/C(=C/c2ccc(O)cc2)COc2ccc(O)cc21 | 86.1% |
| O=C1/C(=C/c2ccc(O)cc2)COc2ccc(O)c(O)c21 | 20.8% |
| COc1cc2nc(NC3CCCC3)nc(NC3CCN(C(C)C)CC3)c2cc1OC | 66.5% |
| Cc1ccccc1CNC(=O)C1CN(c2ccc(Cl)cc2)N(c2ccc(Cl)cc2)C1=O (centres undefined) | 83.8% |
| COc1cc(C2CC(c3ccc(Nc4nc(NCCO)nc(N5CCOCC5)n4)cc3)=NN2c2cc(Cl)cc(Cl)c2)cc(OC)c1OC (centres undefined) | 33.1% |
| O=C(c1nc2ccccc2[nH]1)C1C(c2ccc([N+](=O)[O-])cc2)C2CC3CCCCC3N2[C@@]12C(=O)Nc1cc(Cl)ccc12 (some centres undefined) | 17.9% |
| O=C(Cn1cc(COc2ncnc3c2cnn3-c2ccccc2)nn1)Nc1cccc2ccccc12 | 102% |
| CN1C(=O)N(C)C2Nn3c(s/c(=C\c4ccc(Cl)cc4Cl)c3=O)=NC21 (centres undefined) | 43.9% |
| O=Cc1cc2ccccc2nc1Nc1nccs1 | 54.3% |
| O=C1/C(=C/c2cccc(O)c2)COc2ccc(O)cc21 | 10.1% |
| COc1cc2nc(NC3CCC3)nc(NC3CCN(C(C)C)CC3)c2cc1OC | 48.1% |
| O=C(c1nc2ccccc2[nH]1)C1[C@@H](c2cccc(O)c2)C2CC3CCCCC3N2[C@@]12C(=O)Nc1cc(Cl)ccc12 (some centres undefined) | 31.5% |
| CCN1C(=O)N(c2ccccc2)C2NN=c3s/c(=C4\C(=O)N(C(C)C)c5ccccc54)c(=O)n3C21 (centres undefined) | 4.19% (active) |
| Cc1sc2ncn(CC(=O)Nc3ccc(S(N)(=O)=O)cc3)c(=O)c2c1C | 106% |
| COC(=O)c1c2c(c(C)[n+]([O-])c1C)C(=O)C(NCc1ccc(F)c(F)c1)=CC2=O | 1.74% (active) |
| CNCCNc1nc2ccccc2c2c(=O)c3cccc(OC)c3sc12 | -68.2% (active) |
| CNCCNc1nc2ccccc2c2c(=O)c3cccc(C)c3sc12 | -91.4% (active) |

| Compound | growth |
| --- | --- |
| COc1cc(/C=C2\Oc3cc(OCCCN4CCCC4)ccc3C2=O)cc(OC)c1 | -67.3% (active) |
| COC(=O)[C@H](NC(=O)C1(C)CCC[C@]2(C)[C@H]3C[C@H]4C(C(C)C)=C[C@]3(CC[C@@H]12)[C@@H]1C(=O)CCC(=O)[C@@H]14)C(C)C (some centres undefined) | 106% |
| COc1cc(/C=C2\CN(C)C/C(=C\c3cc(CN4CCCCC4)c(O)c(OC)c3)C2=O)cc(CN2CCCCC2)c1O | 30.7% |
| O=S(=O)(Nc1ncccn1)c1ccc(NC2Nc3nc4ccccc4nc3S2)cc1 (centres undefined) | 101% |
| O=C1CCC(N2C(=O)c3cccc(NCCCCCCOc4ccc(Nc5nccc(Nc6ccccc6)n5)cc4)c3C2=O)C(=O)N1 (centres undefined) | 77.6% |
| Cc1c(-c2csc(-n3nc(C(F)(F)F)cc3C(F)(F)F)n2)no[n+]1[O-] | 93.1% |
| O=C(NCc1ccccc1)C1CN(c2ccc(Cl)cc2)N(c2ccc(Cl)cc2)C1=O (centres undefined) | 83.8% |
| c1ccc2c(c1)oc1cc3sccc3nc12 | 96.7% |
| CCCCC1COc2cccc3c2N1C=C/C3=C\C(=O)N(C)c1ccccc1 (centres undefined) | 36.1% |
| COc1cc(/C=C/C(=O)c2ccc(Nc3nc(NCCO)nc(N4CCOCC4)n3)cc2)cc(OC)c1OC | 9.47% (active) |
| Cc1cccc2c(=O)c3c(sc12)c(NCCCNCCO)nc1ccccc13 | -30.3% (active) |
| COc1cc(/C=C2\CN(C)C/C(=C\c3cc(CN4CCCC4)c(O)c(OC)c3)C2=O)cc(CN2CCCC2)c1O | 40.4% |
| O=C(/C=C/c1ccc(C(F)(F)F)cc1)c1ccc(Nc2nc(NCCO)nc(N3CCOCC3)n2)cc1 | -28.3% (active) |
| NCCOc1ccccc1/C=C1\c2ccccc2-c2ccc([N+](=O)[O-])cc21 | -95.3% (active) |
| O=C(/C=C/c1ccc(F)cc1)c1ccc(Nc2nc(NCCO)nc(Nc3ccc(Cl)cc3)n2)cc1 | 8.67% (active) |
| O=c1oc2ccc(Br)cc2c(=O)n1-c1ccc(Br)cc1F | -40.2% (active) |
| NCCNc1nc2ccccc2c2c(=O)c3cc(F)cc(Cl)c3sc12 | -89.6% (active) |
| CCCN1CCN(c2ccc3nc(-c4ccc5nc(-c6cc(OC)ccc6OC)[nH]c5c4)[nH]c3c2)CC1 | -57.3% (active) |
| Cc1ccc(C2CC(c3ccc(Nc4nc(NCCO)nc(Nc5ccc(Cl)cc5)n4)cc3)=NN2c2cc(Cl)cc(Cl)c2)cc1 (centres undefined) | 103% |
